Data from PubChem BioAssay AID1347147 (National Center for Advancing Translational Sciences (NCATS), 2019).
Results filed as inconclusive are left out. A call without a number means that no potency is given here. Active and inactive are the calls of the source. Calls come from the whole dose curve; as a rule, active = well fitted inhibition curve with a large enough effect; inconclusive = small, poorly fitted or top-dose-only effect; inactive = no such curve, though single readings can be large or run the other way.

target: N-terminal Xaa-Pro-Lys N-methyltransferase 1 (Homo sapiens) (UniProt Q9BV86); assay: qHTS Assay for Inhibitors of N-terminal methyltransferase 1 (NTMT1): MTaseGlo Confirmatory Screen, Round 2; conditions: NTMT1 enzyme, MTase-Glo SAH luminescence; series mostly up to 57.4 µM
Text: Assay Submitter (PI): Rong Huang Ph.D, Purdue University, West Lafayette, IN 47907
The N-terminal methytransferase 1 is the first methyltransferase that methylates protein alpha-N-amines and plays an important role in regulating cell mitosis, chromatin interactions and DNA repair. It is observed to be over-expressed in various cancer patient tissues like malignant melanoma and colorectal cancer tissues. Knockdown of NTMT1 in cancer cells causes cell mitotic defects and enhances sensitivity to DNA damaging chemotherapeutics. […] These critical cellular processes in which NTMT1 is implicated, coupled with emerging links to cellular dysfunction, strengthen the inference that NTMT1 is a compelling novel anticancer target. Progress have been made in understanding the molecular properties of NTMT1 and the biological consequences of protein alpha-N-terminal methylation, but there are no specific small molecule probes available for NTMT1 to fully characterize its MTase activity. To address this unmet need, a panel of assay is created and established to enable quantitative high-throughput screening (qHTS) for novel, potent, and selective small molecule NTMT1 inhibitors. Two orthogonal qHTS that use different reagents (ThioGlo vs. MTaseGlo) are developed for primary robotic screening against the NCATS chemical library of more than 400,000 small molecules. Identified inhibitors are reacquired, validated, and further characterized.
MTaseGlo Assay is a luminescence screen that measure the activity of methyltransferases based on the reaction product S-adenosyl homocysteine (SAH). The substrate SAM is converted to SAH upon enzyme activation. MTase-Glo reagent and detection solution convert SAH to ATP and measure the light from the luciferase reaction.
Early Translation Branch (ETB)
National Center for Advancing Translational Sciences (NCATS)
National Institute of Health (NIH)
NTMT1 enzyme, substrate SPKRIA, control peptide RCC1-6 is provided by the Huang laboratory.
In brief, 3 µL of enzyme mixture (final concentrations of 125 nM and 100 µM for NTMT1 and SAM, respectively) into all wells of a 1,536-well solid-bottom white plate (Greiner Bio One, Monroe, NC). 23 nL of DMSO or Ac-RCC1-10 (final concentration range 234 nM to 143 microM) was transferred via Wako Pin-tool (Wako Automation, Richmond, VA) and incubated (RT) for ~15 minutes. Next, 1 µL of substrate (final concentration 1 µM) or buffer was dispensed, and the reaction proceeded for 30 minutes (RT, protected from light) followed by a 1 microL addition of [5X] MTase-Glo Reagent(R). Samples were incubated (RT, protected from light) for 30 minutes to allow for SAH to be converted to ADP, followed by a 5 microL addition of [1X] MTase-Glo Detection Solution(R) to allow for ADP to be converted to ATP, which was then detected with a luciferase reaction. Samples were centrifuged for 15 seconds at 1,000 RPM's, followed by a RT incubation for 30 minutes. Plates were then read using Luminescence optics on a ViewLux detector. Data were normalized to no-enzyme (0% activity) and no-inhibitor (DMSO; 100%) controls, and the resulting percent inhibition data were fitted to a 4-parameter Hill equation using Graphpad Prism.
Potency is the fitted concentration of half-maximal effect.

N-terminal Xaa-Pro-Lys N-methyltransferase 1 (Homo sapiens), sequence (Q9BV86 whole entry, looked up): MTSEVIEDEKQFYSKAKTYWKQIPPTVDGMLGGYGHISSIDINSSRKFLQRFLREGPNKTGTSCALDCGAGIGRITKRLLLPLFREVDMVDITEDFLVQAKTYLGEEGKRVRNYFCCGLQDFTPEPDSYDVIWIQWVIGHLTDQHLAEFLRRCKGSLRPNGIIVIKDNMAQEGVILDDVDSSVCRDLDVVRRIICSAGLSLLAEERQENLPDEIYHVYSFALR

Q: With `O=C1CC[C@@]2(O)C3Cc4ccc(O)c5c4C2(CCN3CC2CC2)[C@H]1O5` (stereo partly drawn) as the compound, how does the Potency read?
A: inactive

Q: For `CC(=O)c1c(O)c(C)c(O)c(Cc2c(O)c3c(c(C(=O)/C=C/c4ccccc4)c2O)OC(C)(C)C=C3)c1O`, which Potency is on record?
A: inactive

Q: Which Potency does the source give for `O=[N+]([O-])c1ccc2nc(N3CCNCC3)ccc2c1` here?
A: inactive

Q: With `N#C/C(=C/c1ccc(O)c(O)c1)C(N)=S` as the compound, how does the Potency read?
A: inactive

Q: Which Potency does the source give for `O=S1(=O)N(CCN2CC=C(c3c[nH]c4cc(F)ccc34)CC2)c2cccc3c2N1CCC3` here?
A: inactive

Q: For `COC[C@H]1OC(=O)c2coc3c2[C@@]1(C)C1=C(C3=O)C2CCC(=O)[C@@]2(C)C[C@H]1OC(C)=O` (stereo partly drawn), which Potency is on record?
A: inactive

Q: Which Potency does the source give for `CNCCc1c[nH]c2ccc(O)cc12` here?
A: inactive

Q: Which Potency does the source give for `NC(Cc1cc(O)c(O)cc1O)C(=O)O` (stereo not drawn) here?
A: 15.8 µM (active)

Q: With `CCCN(CCC)[C@H]1CCc2c(F)ccc(O)c2C1` as the compound, how does the Potency read?
A: inactive

Q: `CN(N=O)c1cc(O)ccc1O` was tested. Which Potency did it give?
A: inactive

Q: Which Potency does the source give for `CCn1cnc2c(Nc3cccc(Cl)c3)nc(N[C@@H]3CCCC[C@@H]3N)nc21` here?
A: 11.2 µM (active)

Q: For `O=[N+]([O-])c1cc(O)c(O)c([N+](=O)[O-])c1`, which Potency is on record?
A: inactive

Q: With `CC(N)[C@H](O)c1ccc(O)c(O)c1` (stereo partly drawn) as the compound, how does the Potency read?
A: inactive

Q: Which Potency does the source give for `COc1ccc2c(c[n+](C)c3c4cc5c(cc4ccc23)OCO5)c1OC` here?
A: inactive

Q: For `NC(=O)CI`, which Potency is on record?
A: 8.91 µM (active)

Q: How did the Potency turn out when `Clc1ccc(N2CC3CCC(C2)N3)nn1` was run?
A: inactive

Q: How did the Potency turn out when `NCC(O)c1cc(O)c(O)cc1F` (stereo not drawn) was run?
A: inactive

Q: `c1ccc(CCCN2CCN(CCOC(c3ccccc3)c3ccccc3)CC2)cc1` was tested. Which Potency did it give?
A: inactive

Q: `CC(N)Cc1c[nH]c2ccc(O)cc12` (stereo not drawn) was tested. Which Potency did it give?
A: inactive

Q: `N#CC(C#N)=Cc1ccc(O)c(O)c1` was tested. Which Potency did it give?
A: inactive

Q: With `O=[N+]([O-])/C=C/c1ccc2c(c1)OCO2` as the compound, how does the Potency read?
A: inactive

Q: With `NC(N)=Nc1ccc2[nH]c3c(c2c1)C[C@@]1(O)[C@H]2Cc4ccc(O)c5c4[C@@]1(CCN2CC1CC1)[C@H]3O5` as the compound, how does the Potency read?
A: 25.1 µM (active)

Q: For `CC(C)=CCOc1c2occc2cc2ccc(=O)oc12`, which Potency is on record?
A: inactive
